Pf growth 96h: P. falciparum growth inhibition at 96 hours | Potency, µM (doses to about 28.7 µM), for the others: at the highest dose activity change, negative = inhibition, most hits filed as inhibitors | actives 6.9% (n = 320,000) | P. falciparum luciferase reporter growth, 96 h; note: % is set by controls: 0 for no effect and ±100 for the full control effect
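Delayed-death screen, second-generation endpoint: infected erythrocytes, 2% hematocrit, 0.05% parasitemia final; 96 hours at 37 C, 5% CO2; luciferase detection reagent; luminescence decrease equals reduced growth.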
VACV mCherry inh: inhibitors of vaccinia virus infection (mCherry reporter signal). Vaccinia virus mCherry reporter infection, fluorescence. Potency, µM (highest dose often 36.5 µM), for inactives: at the highest dose activity change, negative = inhibition, most hits filed as inhibitors. actives 0.63% (n = 310,000). AID 720579; calls by dose curve; tested in A549 cells; note: % is set by controls: 0 for no effect and ±100 for the full control effect; nearly all actives have a fitted effect of over 35% in size
VACV Venus inh: vaccinia inhibition (Venus reporter); Vaccinia virus Venus reporter expression, fluorescence; Potency, µM (series often up to 36.5 µM), for inactives: top-dose activity change, negative = inhibition, most hits filed as inhibitors; actives 0.46% (n = 330,000); AID 720580; calls by dose curve; tested in A549 cells; note: % is set by controls: 0 for no effect and ±100 for the full control effect; nearly all actives have a fitted effect of over 30% in size
Pf growth 48h: P. falciparum growth inhibition at 48 hours (one generation). P. falciparum luciferase growth in erythrocytes, 48 h. Potency, µM (titrated, usually from 28.7 µM), for inactives: at the top dose activity change, negative = inhibition, hits mostly inhibitors. actives 5.9% (n = 310,000); note: % is set by controls: 0 for no effect and ±100 for the full control effect
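Read-out is firefly luciferase luminescence from an integrated reporter in P. falciparum, so falling signal marks reduced parasite growth. Infected erythrocytes were at 2% hematocrit and 0.1% parasitemia (final) in Albumax-supplemented RPMI 1640.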
HCV inhibitor: inhibitors of hepatitis C virus infection; AID 651820; Huh7.5.1 HCVcc-Cre infection, luciferase reporter, 44 h; Potency, µM (highest dose often 41.8 µM), for inactives: at the top dose activity change, negative = inhibition, hits mostly inhibitors; actives 3.4% (n = 340,000); note: % is set by controls: 0 for no effect and ±100 for the full control effect
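Cells (1,000/well) were plated 4 h before compound, then infected with HCVcc-Cre virus (~0.5 moi). After 44 h further culture, infection was read as luciferase luminescence following a 15 min substrate incubation at room temperature.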
NS1 function inh: blocks influenza NS1 protein function. Potency, µM (series often up to 46.1 µM), without a hit: top-dose activity, positive = more growth. actives 0.4% (n = 270,000). AID 2326; calls by dose curve; note: actives are rising curves; nearly all actives have a fitted effect of over 50% in size
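Compounds were scored for reversing the slow growth caused by influenza A NS1 in S. cerevisiae, measured by optical density at 600 nm. Assay medium contained 2% galactose at pH 6.0; NS1-free yeast of the same strain were the positive control.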
* hit, by the source's call; i = inactive; ? = inconclusive; nt = no result given. Rows were chosen to be rich in hits. Some 11% of all compounds tested hit in one or more screens of this group. Unless noted, calls come from the whole dose curve; as a rule, active = well fitted inhibition curve with a large enough effect; inconclusive = small, poorly fitted or top-dose-only effect, or another doubt; inactive = no such curve, though single readings can be large or run the other way. Potency is the fitted concentration of half-maximal effect.

SMILES | Pf growth 96h | VACV mCherry inh | VACV Venus inh | Pf growth 48h | HCV inhibitor | NS1 function inh
CC(NCc1ccccc1)c1ccccc1O (configuration not stated) | 10.4µM* | -11.7% | -1.7% | 1.65µM* | 9.1% | 5.4%
NC(Cc1ccc(C(F)(F)F)cc1)c1csc(Nc2ccccn2)n1 (configuration not stated) | nt | 11.2µM* | ? | nt | nt | nt
O=c1c2ccccc2nc(/C=C/c2cccc([N+](=O)[O-])c2)n1CCO | -24.0% | -10.5% | -18.4% | -17.3% | ? | -6.4%
CCOc1ccc(C2Nc3ccccc3C(CC)(CC)O2)cc1 (configuration not stated) | 1.0% | nt | nt | 20.6% | -14.6% | nt
[O-][n+]1c2c(c3c4non(O)c4ccc31)CCCC2 | 11.7µM* | -3.7% | -1.7% | nt | -23.3% | -116.4%
COc1cc2c(cc1OC)CN(C(=O)CSc1nc(C)cc(C)c1C#N)CC2 | 6.57µM* | nt | -18.2% | ? | ? | 9.4%
CCCn1c(=S)[nH]c2cc(C(=O)N3CCN(C4CCCCC4)CC3)ccc2c1=O | 10.4µM* | -5.4% | -7.7% | 0.4% | 3.0% | -9.2%
CCOC(=O)C1=C(C)N=c2s/c(=C\c3ccc(OCC(=O)O)c(OC)c3)c(=O)n2C1c1ccc(OC)cc1 (configuration not stated) | ? | nt | nt | ? | 5.5% | 8.1%
Cc1cc(C)nc(-n2nc(C)cc2Nc2ccccc2)n1 | nt | nt | ? | 8.28µM* | 10µM* | -14.3%
O=C(Nc1ccc(S(=O)(=O)N2CCOCC2)cc1)c1cccs1 | 89.6% | -15.9% | -4.5% | -26.2% | 5.4% | 4.5%
Cc1ccc[n+](C(C)C(=O)Nc2ccc(C)c([N+](=O)[O-])c2)c1 (configuration not stated) | 11.7µM* | nt | nt | ? | ? | -1.6%
Cc1nc2c(c(=O)c3ccccc3n2C)c(=O)n1C1CCCCCC1 | 38.4% | -16.1% | -14.3% | -4.3% | ? | -4.8%
Cc1cc(C(=O)NCCc2ccc(Cl)cc2)no1 | -18.7% | -14.6% | -13.8% | 6.57µM* | 9.0% | -1.8%
COc1ccc(-n2c(=O)c(CCC(=O)N3CCN(c4cccc(OC)c4)CC3)nc3ccccc32)cc1 | nt | -2.9% | -14.0% | nt | nt | nt
CC(C)Sc1nc2sc3c(c2c2nnc(SCC(=O)NCc4ccco4)n12)CCCC3 | ? | -8.9% | -9.2% | 6.57µM* | 10.6% | -9.7%
O=C(O)[C@@H]1CCCN1C(=O)c1ccccc1N1C(=O)[C@@H]2Cc3c([nH]c4ccccc34)C(c3cccc(Cl)c3)N2C1=O (some centres not stated) | 10.4µM* | 10.0% | 2.9% | ? | 19.0% | ?
CCOc1[nH]n(-c2ccc(Cl)cc2)c(=O)c1C=Nc1ccc(Cl)cc1 | 37.2% | nt | nt | 0.0% | -13.1% | 5.4%
Cc1ccc(OCc2cc(C(=O)N(C)Cc3cnn(-c4ccccc4C)c3)no2)cn1 | ? | -19.0% | -20.6% | 6.6% | 11.2µM* | -35.4%
COc1ccc(CC(=O)N2CCC(n3nccc3NC(=O)C3CC3)CC2)cc1 | ? | -13.4% | -3.3% | 12.1% | nt | 1.3%
Cc1cccc(OC(=O)c2cn(C)nc2C(F)(F)F)c1C | -3.9% | nt | -11.6% | nt | -0.6% | -0.1%
CN1CCN(CCC(=O)Nc2ccc(F)c(F)c2)CC1 | nt | nt | nt | nt | 7.5% | -11.7%
O=C(CCCn1c(=S)[nH]c2cc3c(cc2c1=O)OCO3)N1CCN(c2ccccc2)CC1 | 13.1µM* | nt | nt | -16.1% | ? | 2.2%
C[C@@H](C(=O)N1CCN(C(=O)OC(C)(C)C)CC1)n1cc(CCC(=O)O)nn1 | 39.2% | -1.3% | -10.5% | 32.7% | 14.3% | 4.3%
CC1(C)Cc2nc(-c3ccccc3)nc(SCC(O)CO)c2CO1 (configuration not stated) | 10.4µM* | nt | nt | -6.7% | -16.6% | ?
CC(C)(C)NC(=O)C1Cc2ccccc2CN1S(=O)(=O)c1ccc(F)cc1 (configuration not stated) | -2.6% | -6.9% | -9.0% | ? | -2.6% | nt
CC(C)(C)c1ccc(Cn2cnc(-c3ccc([N+](=O)[O-])cc3)c2)cc1 | ? | -6.2% | -26.3% | 66.8% | ? | 0.6%
Cc1cc(-c2nnco2)c(C)n1-c1ccc(F)cc1 | -3.4% | -12.1% | -14.5% | 64.1% | -1.5% | -49.5%
CCOc1ccc(S(=O)(=O)Nc2ccccc2C(=O)Nc2ccccc2N2CCOCC2)cc1 | nt | i | -8.2% | -12.6% | 17.0% | -4.7%

From PubChem BioAssay
